# Where “and” joins values, the source holds several entries; their conditions need not be identical. Equal values may be shown once. Inconclusive results are not listed. Entries that show only a call come without a potency. Calls of active or inactive are those of the source. Unless noted, calls follow the shape of the dose curve; as a rule, active = well fitted curve in the direction sought with a large enough effect; inconclusive = small, poorly fitted or top-dose-only effect, or another doubt; inactive = no such curve, though single readings can be large; an effect the other way counts as inactive or inconclusive.
# How the values were obtained:
# [1] = molecular target: Mitogen-activated protein kinase 10 (Mus musculus) (UniProt Q61831); assay: JNK3 AlphaScreen Assay (AID 530; active = well fitted curve in either direction with a large enough effect, not every such curve was filed as active;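 also: kinase came from lysate of stimulated human HepG2 cells; signal reports phosphorylation of biotinylated GST-cJun 1-79 at Ser73 with 10 µM ATP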)
# In short: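 Biotinylated GST-cJun(1-79) served as substrate for JNK3 in HepG2 lysates stimulated with IL-1beta and TNF-alpha. ATP was 10 uM final, pH 7.6. Ser73 phosphorylation was quantified by AlphaScreen (680 nm excitation).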
# [2] = Cell Viability - NIH 3T3 (AID 541); details: NIH 3T3 cell viability, qHTS; activity change, negative = cytotoxicity: at 92.2 µM (top of the series);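 also: cells exposed to compound for 40 hours; nearly all actives have a fitted effect of over 25% in size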; also: potency is read from the fitted curve at half-maximal effect
# In short: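 In this cytotoxicity screen, acute toxicity is scored as an ATP drop measured by CellTiter-Glo in NIH 3T3 fibroblasts following a 40 hr, 37 °C incubation with compound.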
# [3] = Cell Viability - LYMP2-003 (AID 965);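 also: cells exposed to compounds for 24 h before reading; nearly all actives have a fitted effect of over 50% in size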; also: potency is read from the fitted curve at half-maximal effect
# In short: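 Seed 2500 lymphoblastoid cells/well; incubate 5 hr, 37 C; add compounds; incubate 24 hr, 37 C; add CellTiter-Glo, 30 min RT; read luminescence. AC50 from Hill fit.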
# [4] = molecular target: Estrogen receptor (Homo sapiens) (UniProt P03372); assay: qHTS assay for small molecule agonists of estrogen receptor alpha signaling (AID 588514; calls by dose curve; also: nearly all actives have a fitted effect of over 70% in size)
# In short: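 Fluorescence from CCF4 cleavage reports ER-alpha-driven beta-lactamase expression in HEK 293 cells treated 18 hrs at 37 C. Data normalized to 17-beta-estradiol (20 nM) and DMSO, fitted to Hill equation.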
# [5] = molecular target: Bile acid receptor (Homo sapiens) (UniProt Q96RI1); assay: qHTS assay for small molecule antagonists of farnesoid X receptor signaling (AID 588526; calls by dose curve)
# In short: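 Concentration-response titrations were fitted to the Hill equation for half-maximal inhibition and maximal response, with data normalised to 50 uM chenodeoxycholic acid and DMSO control wells. Cells: FXR-UAS-bla HEK293T, dialyzed FBS.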
# [6] = qHTS assay for small molecule antagonists of peroxisome proliferator-activated receptor delta signaling (AID 588535); details: HEK293T PPARd-UAS-bla, beta-lactamase FRET ratio, 18 h; 460 nm channel;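 also: cells co-treated with a PPAR-delta agonist as stimulator during compound exposure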
# In short: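 Compounds tested in titration on PPAR-delta-UAS-bla HEK293T cells grown in charcoal/dextran-stripped serum (2%); beta-lactamase activity read via CCF4 emission at 460 and 530 nm.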
# [7] = molecular target: Retinoic acid receptor RXR-alpha (Homo sapiens) (UniProt P19793); assay: qHTS assay for small molecule agonists of retinoid X receptor alpha signaling (AID 588544; calls by dose curve)
# [8] = qHTS assay for small molecule agonists of the antioxidant response element (ARE) signaling pathway (AID 651741; active = well fitted activation curve with a large enough effect in the signal ratio; the % refers to the signal ratio; also: potency is read from the fitted curve at half-maximal effect)
# In short: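 Beta-lactamase reporter expression driven by the antioxidant response element in HepG2 cells was detected by fluorescence with LiveBLAzer B/G FRET substrate (2 h, room temperature) following 16 h compound treatment at 37 C.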
# [9] = qHTS assay for small molecule agonists of the antioxidant response element (ARE) signaling pathway measured by Nrf2-dependant transcriptional activity - cell viability counter screen (AID 720653; active = well fitted curve in the direction sought with a large enough effect in the repeat runs; an effect the other way counts as inactive or inconclusive); details: ARE-bla HepG2 viability, CellTiter-Glo ATP luminescence, 16 h; max response: stronger effect = lower value
# In short: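 ARE-bla HepG2 cells (2,000/well) rested 5 hrs at 37C/5% CO2, then exposed to compounds in DMSO for 16 hrs. Viability was read in the same wells as intracellular ATP by luminescence, 30 min at room temperature after reagent addition.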
# [10] = Cell Viability - Renal Proximal Tubule (AID 545); details: renal proximal tubule cells viability, primary cells of rat origin; activity change, negative = cytotoxicity: at 91.7 µM (top of the series);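 also: cells exposed to compound for 40 hours; nearly all actives have a fitted effect of over 40% in size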
# In short: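 Luminescent ATP signal (CellTiter-Glo) served as the viability read-out after 40 hr compound exposure of freshly isolated rat proximal tubule cells at 37 °C. Concentration-dependent ATP loss was fitted with the Hill equation to give AC50.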
# [11] = Cell Viability - LYMP2-021 (AID 974);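 also: compound exposure lasts 24 hours at 37 °C; nearly all actives have a fitted effect of over 55% in size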; also: potency is read from the fitted curve at half-maximal effect
# In short: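 In qHTS format, compounds are tested against 2500 lymphoblastoid cells per well for 24 h; viable cell number is inferred from ATP-driven luciferase light, and Hill-equation fitting yields AC50 values.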
# [12] = molecular target: Glucocorticoid receptor (Homo sapiens) (UniProt P04150); assay: qHTS assay for small molecule antagonists of glucocorticoid receptor signaling (AID 588533; active = well fitted inhibition curve with a large enough effect in the signal ratio, with a control signal flat, not every such curve was filed as active; the % refers to the signal ratio;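 also: cells stimulated with 2 nM dexamethasone as agonist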)
# In short: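 Antagonist-mode qHTS: compound titrations added to GRE-bla HeLa cells, then dexamethasone 2 nM final; 18 h, 37 C. CCF4 FRET fluorescence normalized to dexamethasone and DMSO; IC50 from Hill fit.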
# [13] = molecular target: Peroxisome proliferator-activated receptor gamma (Homo sapiens) (UniProt P37231); assay: qHTS assay for small molecule agonists of peroxisome proliferator-activated receptor gamma signaling (AID 588536; active = well fitted curve in the direction sought with a large enough effect in the signal ratio, with a control signal flat, not every such curve was filed as active; the % refers to the signal ratio)
# In short: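 Compound treatment: 16 h, 37 C, HEK293 GeneBLAzer cells. Detection: CCF4, 2 h RT. Values: Hill-fit EC50, efficacy as % of 2 uM rosiglitazone.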
# [14] = molecular target: Peroxisome proliferator-activated receptor gamma (Homo sapiens) (UniProt P37231); assay: qHTS assay for small molecule antagonists of peroxisome proliferator-activated receptor gamma signaling (AID 588537; active = well fitted inhibition curve with a large enough effect in the signal ratio, with a control signal flat, not every such curve was filed as active; the % refers to the signal ratio;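 also: reporter cells co-stimulated with 50 nM rosiglitazone agonist during compound treatment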)
# In short: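 HEK293 cells, PPAR-gamma-UAS-bla, 3000/well. Pre-incubation 6-6.5 h, 37 C. Compound titration with rosiglitazone 50 nM final, 16 h. CCF4 dye, 2 h RT, dual-emission fluorescence.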
# [15] = molecular target: Vitamin D3 receptor (Homo sapiens) (UniProt P11473); assay: qHTS assay for small molecule antagonists of vitamin D receptor signaling (AID 588541; calls by dose curve;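 also: receptor activated by calcitriol during compound treatment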)
# In short: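 VDR-UAS-bla HEK293T cells (2000/well, 2% charcoal-stripped FBS) were treated with titrated compounds plus 1-alpha,25-dihydroxyvitamin D3 (50 nM or 3 nM final) for 16 h at 37 C. CCF4 beta-lactamase fluorescence was read; Hill fits gave IC50.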
# [16] = qHTS assay to identify small molecules that stimulate interleukin-8 (IL-8) secretion (AID 651758; active = well fitted activation curve with a large enough effect in the signal ratio; the % refers to the signal ratio; also: potency is read from the fitted curve at half-maximal effect)
# In short: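 Quantitative HTS in THP-1 monocytic cells at 2000 cells per well, with 16 hrs compound incubation at 37 C. IL-8 in the medium was then quantified by HTRF immunoassay, read after 1-3 hrs at room temperature.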
# [17] = Cell Viability - LYMP2-012 (AID 982);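 also: cellular ATP by luciferase luminescence where a drop means cytotoxicity; cells exposed to compound for one day before reading; nearly all actives have a fitted effect of over 55% in size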
# [18] = molecular target: Estrogen receptor (Homo sapiens) (UniProt P03372); assay: qHTS assay for small molecule antagonists of estrogen receptor alpha signaling (AID 588513; active = well fitted curve in the direction sought with a large enough effect in the signal ratio, with a control signal flat, not every such curve was filed as active; the % refers to the signal ratio)
# In short: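 Fluorescence from CCF4 substrate after 2 h at room temperature gave reporter activity; cells had been exposed to compound and 0.5nM 17-beta-estradiol for 18 h at 37 C. Hill-equation fitting yielded IC50 and maximal response.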
# [19] = Cell Viability - N2a (AID 540); details: N2a mouse neuroblastoma cell viability; activity change, negative = cytotoxicity: at 92.2 µM (top of the series);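 also: cells exposed to compound for 40 h at 37 °C; nearly all actives have a fitted effect of over 45% in size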
# In short: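 In this qHTS cytotoxicity screen, ATP-dependent luciferase luminescence reports viable N2a cells after a 40 hr compound exposure in complete culture medium. Potencies are AC50 values from standard Hill equation fits.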
# [20] = molecular target: Tumor necrosis factor (Homo sapiens) (UniProt P01375); assay: qHTS assay to identify small molecules that stimulate Tumor Necrosis Factor-alpha (TNF-alpha) secretion (AID 651757; active = well fitted curve in the direction sought with a large enough effect in the signal ratio; the % refers to the signal ratio)
# In short: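 Using 3000 THP-1 cells per well, compounds and controls were applied for 17 hrs at 37 C. Detection followed with two labeled anti-TNF-alpha antibodies (cryptate donor, XL665 acceptor) for 3 hr at room temperature, measured by TR-FRET.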
# Bile acid receptor (Homo sapiens), sequence (Q96RI1 whole entry, looked up): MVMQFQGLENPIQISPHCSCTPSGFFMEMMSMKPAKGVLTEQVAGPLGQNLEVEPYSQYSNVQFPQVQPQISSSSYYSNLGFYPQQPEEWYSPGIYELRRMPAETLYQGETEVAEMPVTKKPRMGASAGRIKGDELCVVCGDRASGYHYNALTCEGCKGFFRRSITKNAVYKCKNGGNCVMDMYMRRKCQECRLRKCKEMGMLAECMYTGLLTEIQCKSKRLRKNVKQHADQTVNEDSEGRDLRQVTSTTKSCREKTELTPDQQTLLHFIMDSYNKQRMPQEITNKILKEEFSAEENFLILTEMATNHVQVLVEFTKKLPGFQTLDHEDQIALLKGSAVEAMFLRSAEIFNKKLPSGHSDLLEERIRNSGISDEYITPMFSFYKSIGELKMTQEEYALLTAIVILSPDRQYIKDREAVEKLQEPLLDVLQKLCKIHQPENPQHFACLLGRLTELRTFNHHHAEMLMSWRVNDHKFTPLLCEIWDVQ
# Peroxisome proliferator-activated receptor gamma (Homo sapiens), sequence (P37231 whole entry, looked up): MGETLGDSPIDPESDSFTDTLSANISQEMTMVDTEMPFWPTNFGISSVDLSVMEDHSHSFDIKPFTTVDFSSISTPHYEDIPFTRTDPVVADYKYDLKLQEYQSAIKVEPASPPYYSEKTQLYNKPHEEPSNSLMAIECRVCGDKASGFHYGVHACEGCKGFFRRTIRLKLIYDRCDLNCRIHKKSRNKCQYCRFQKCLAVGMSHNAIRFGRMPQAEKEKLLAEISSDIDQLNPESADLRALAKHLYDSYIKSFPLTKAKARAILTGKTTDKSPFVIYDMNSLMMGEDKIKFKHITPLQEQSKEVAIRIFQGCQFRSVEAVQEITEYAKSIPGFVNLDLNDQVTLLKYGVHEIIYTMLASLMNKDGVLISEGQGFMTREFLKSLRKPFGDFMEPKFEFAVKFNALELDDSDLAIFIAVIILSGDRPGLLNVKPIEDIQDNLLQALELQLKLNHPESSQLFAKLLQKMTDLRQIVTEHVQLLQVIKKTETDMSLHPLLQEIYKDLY
# Vitamin D3 receptor (Homo sapiens), sequence (P11473 whole entry, looked up): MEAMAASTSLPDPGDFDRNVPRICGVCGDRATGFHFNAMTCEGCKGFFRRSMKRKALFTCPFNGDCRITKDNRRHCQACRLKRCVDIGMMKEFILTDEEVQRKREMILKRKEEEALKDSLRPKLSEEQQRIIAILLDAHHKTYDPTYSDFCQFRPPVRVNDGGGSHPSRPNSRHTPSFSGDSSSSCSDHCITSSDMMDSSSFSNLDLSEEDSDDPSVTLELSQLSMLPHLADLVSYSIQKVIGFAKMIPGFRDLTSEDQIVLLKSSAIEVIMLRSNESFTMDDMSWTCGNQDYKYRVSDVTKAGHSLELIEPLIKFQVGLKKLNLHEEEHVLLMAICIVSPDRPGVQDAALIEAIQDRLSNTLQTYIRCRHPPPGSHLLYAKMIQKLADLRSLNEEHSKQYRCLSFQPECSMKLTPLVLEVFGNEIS
# Tumor necrosis factor (Homo sapiens), sequence (P01375 whole entry, looked up): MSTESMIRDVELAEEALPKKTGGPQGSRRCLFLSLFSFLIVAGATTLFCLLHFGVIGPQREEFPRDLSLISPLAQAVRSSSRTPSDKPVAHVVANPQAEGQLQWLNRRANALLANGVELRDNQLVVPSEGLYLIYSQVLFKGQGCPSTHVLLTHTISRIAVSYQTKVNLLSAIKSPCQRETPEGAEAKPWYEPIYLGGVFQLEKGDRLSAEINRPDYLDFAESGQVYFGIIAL
# Retinoic acid receptor RXR-alpha (Homo sapiens), sequence (P19793 whole entry, looked up): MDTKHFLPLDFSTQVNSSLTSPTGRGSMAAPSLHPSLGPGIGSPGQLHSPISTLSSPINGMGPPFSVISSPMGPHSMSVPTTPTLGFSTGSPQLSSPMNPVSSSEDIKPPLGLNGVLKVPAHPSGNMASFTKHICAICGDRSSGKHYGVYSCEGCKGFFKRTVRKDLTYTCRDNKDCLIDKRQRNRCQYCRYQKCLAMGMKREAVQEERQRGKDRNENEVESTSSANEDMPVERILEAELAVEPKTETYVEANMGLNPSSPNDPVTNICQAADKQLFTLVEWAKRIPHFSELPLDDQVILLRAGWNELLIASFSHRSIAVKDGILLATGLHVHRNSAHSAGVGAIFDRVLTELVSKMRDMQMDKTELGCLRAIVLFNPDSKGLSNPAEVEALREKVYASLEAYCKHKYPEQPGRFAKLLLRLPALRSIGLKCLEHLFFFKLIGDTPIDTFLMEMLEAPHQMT
# Glucocorticoid receptor (Homo sapiens), sequence (P04150 whole entry, looked up): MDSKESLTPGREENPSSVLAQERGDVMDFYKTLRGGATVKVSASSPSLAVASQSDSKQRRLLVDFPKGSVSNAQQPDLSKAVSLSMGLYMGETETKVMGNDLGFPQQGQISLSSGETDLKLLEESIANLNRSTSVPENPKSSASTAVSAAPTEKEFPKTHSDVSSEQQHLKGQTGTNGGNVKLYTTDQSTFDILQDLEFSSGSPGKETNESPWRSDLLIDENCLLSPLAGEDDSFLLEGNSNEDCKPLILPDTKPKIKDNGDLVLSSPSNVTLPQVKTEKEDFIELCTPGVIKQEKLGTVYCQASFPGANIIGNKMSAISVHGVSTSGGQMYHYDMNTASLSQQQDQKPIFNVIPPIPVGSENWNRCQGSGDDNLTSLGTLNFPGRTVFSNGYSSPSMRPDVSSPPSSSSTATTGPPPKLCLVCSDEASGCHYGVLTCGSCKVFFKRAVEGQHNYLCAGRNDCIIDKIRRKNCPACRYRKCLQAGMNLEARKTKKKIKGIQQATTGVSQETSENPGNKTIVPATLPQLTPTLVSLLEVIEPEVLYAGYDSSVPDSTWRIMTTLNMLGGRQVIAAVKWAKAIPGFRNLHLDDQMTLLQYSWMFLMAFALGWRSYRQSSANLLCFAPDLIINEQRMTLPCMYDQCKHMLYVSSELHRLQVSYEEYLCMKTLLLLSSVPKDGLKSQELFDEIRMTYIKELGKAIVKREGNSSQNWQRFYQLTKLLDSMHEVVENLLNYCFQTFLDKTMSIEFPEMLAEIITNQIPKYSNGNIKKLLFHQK
# Estrogen receptor (Homo sapiens), sequence (P03372 whole entry, looked up): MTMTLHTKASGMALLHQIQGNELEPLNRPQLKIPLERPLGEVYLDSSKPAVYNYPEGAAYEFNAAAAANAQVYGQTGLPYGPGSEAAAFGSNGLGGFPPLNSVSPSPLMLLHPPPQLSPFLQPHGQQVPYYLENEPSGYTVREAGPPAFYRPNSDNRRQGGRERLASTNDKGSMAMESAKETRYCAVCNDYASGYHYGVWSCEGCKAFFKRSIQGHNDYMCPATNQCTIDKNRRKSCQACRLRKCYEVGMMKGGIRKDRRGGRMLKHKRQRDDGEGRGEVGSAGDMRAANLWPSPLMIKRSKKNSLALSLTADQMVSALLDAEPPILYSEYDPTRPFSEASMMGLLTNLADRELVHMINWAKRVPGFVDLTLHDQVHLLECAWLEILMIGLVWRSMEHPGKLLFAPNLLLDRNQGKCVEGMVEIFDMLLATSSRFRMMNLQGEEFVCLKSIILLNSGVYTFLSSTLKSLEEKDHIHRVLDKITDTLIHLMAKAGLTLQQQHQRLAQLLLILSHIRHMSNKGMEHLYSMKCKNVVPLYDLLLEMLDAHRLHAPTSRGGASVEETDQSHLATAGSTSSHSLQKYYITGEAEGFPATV
smiles,measurement,setting,value
Cc1ccc(O)c(N)c1,Potency,[1],inactive
same,"activity change, negative = cytotoxicity",[2],-124% (active)
same,Potency,[3],79.4 µM (active)
same,Potency,[4],inactive
same,Potency,[5],inactive
same,max response,[6],-35.8%
same,Potency,[7],inactive
same,Potency,[8],16.8 µM (active)
same,max response,[9],-26.2% (inactive)
CC(=O)CC(=O)Nc1ccccc1,Potency,[1],inactive
same,"activity change, negative = cytotoxicity",[2],-3.89% (inactive)
same,Potency,[10],inactive
same,Potency,[3],inactive
same,Potency,[11],inactive
same,Potency,[5],inactive
same,Potency,[12],inactive
same,max response,[6],18.5%
same,outcome,[13],inactive
same,Potency,[14],inactive
same,Potency,[15],inactive
same,Potency,[8],inactive
same,Potency,[16],inactive
CC/C=C/C/C=C/C/C=C/CCCCCCCC(=O)OCC,"activity change, negative = cytotoxicity",[2],-19.6% (inactive)
same,Potency,[3],31.6 µM (active)
same,Potency,[11],50.1 µM (active)
same,Potency,[12],inactive
same,outcome,[13],inactive
same,Potency,[8],59.6 µM (active)
Oc1cc(Cl)cc(Cl)c1Cl,Potency,[1],inactive
same,"activity change, negative = cytotoxicity",[2],-14.4% (inactive)
same,Potency,[3],inactive
same,Potency,[17],inactive
same,outcome,[18],inactive
same,Potency,[4],inactive
same,max response,[9],-7.11% (inactive)
O=[N+]([O-])c1cc(Cl)c(Cl)c(Cl)c1Cl,Potency,[1],inactive
same,"activity change, negative = cytotoxicity",[19],-28% (inactive)
same,Potency,[2],7.94 µM (active)
same,Potency,[10],inactive
same,Potency,[3],inactive
same,Potency,[17],inactive
same,max response,[6],8.11%
same,Potency,[8],29.8 µM (active)
NC(=O)Nc1nc2ccccc2[nH]1,Potency,[1],inactive
same,Potency,[3],inactive
same,Potency,[17],inactive
same,outcome,[18],inactive
same,Potency,[4],inactive
same,Potency,[5],inactive
same,max response,[6],-10.2%
same,outcome,[13],inactive
same,Potency,[7],inactive
same,Potency,[8],inactive
same,Potency,[20],inactive
O=C1OC(=O)c2ccccc21,Potency,[1],inactive
same,Potency,[10],inactive
same,Potency,[3],inactive
same,outcome,[18],inactive
same,Potency,[4],inactive
same,Potency,[5],inactive
same,Potency,[12],inactive
same,max response,[6],-31.3%
same,outcome,[13],inactive
same,Potency,[7],inactive
same,Potency,[8],inactive
same,Potency,[20],inactive
same,max response,[9],-7.68% (inactive)
Cc1cc2nc(N)sc2cc1C,Potency,[3],inactive
same,Potency,[11],inactive
same,Potency,[17],inactive
same,Potency,[5],inactive
same,outcome,[13],inactive
same,Potency,[14],inactive
same,Potency,[15],inactive
same,Potency,[7],inactive
same,Potency,[20],inactive
same,max response,[9],-19.7% (inactive)
O=C=Nc1ccc(Cl)c(Cl)c1,"activity change, negative = cytotoxicity",[2],-122% (active)
same,Potency,[3],inactive
same,outcome,[18],inactive
same,Potency,[4],inactive
same,Potency,[15],inactive
same,Potency,[8],75 µM (active)
same,max response,[9],-6.45% (inactive)
O=Nc1ccc(Nc2ccccc2)cc1,Potency,[1],inactive
same,"activity change, negative = cytotoxicity",[19],-115% (active)
same,Potency,[2],31.6 µM (active)
same,max response,[9],-2.32% (inactive) and -16.8% (inactive)
CCN(CC)c1ccc(N)cc1,"activity change, negative = cytotoxicity",[19],-118% (active)
same,"activity change, negative = cytotoxicity",[2],-96.6% (active)
same,Potency,[3],39.8 µM (active)
same,Potency,[8],37.6 µM (active)
same,Potency,[16],37.6 µM (active)
CC(/C=C/C=C(C)/C=C/C(=O)O)=C\C=C\C=C(C)\C=C\C=C(C)\C=C\C(=O)O,Potency,[1],inactive
same,Potency,[3],50.1 µM (active)
same,outcome,[18],inactive
same,Potency,[4],inactive
same,Potency,[5],inactive
same,Potency,[12],inactive
same,Potency,[15],inactive
same,Potency,[7],inactive
same,Potency,[8],37.6 µM (active)
same,max response,[9],-1.24% (inactive)
CCOc1ccc2nc(N)sc2c1,Potency,[1],inactive
same,"activity change, negative = cytotoxicity",[2],-15.3% (inactive)
same,Potency,[3],inactive
same,Potency,[11],inactive
same,Potency,[17],inactive
same,outcome,[18],inactive
same,Potency,[4],inactive
same,Potency,[12],inactive
same,outcome,[13],inactive
same,Potency,[7],inactive
same,max response,[9],-3.62% (inactive)
O=[N+]([O-])c1cc(N(CCO)CCO)ccc1NCCO,Potency,[17],inactive
same,outcome,[18],inactive
same,Potency,[4],inactive
same,max response,[6],25% and 8.06%
same,Potency,[8],inactive
same,max response,[9],-24.7% (inactive)
